Experimental findings from PubChem BioAssay (NCI) are described below.

The panel holds about 83,000 compounds, 20% with a hit somewhere; the sample as a whole holds those more often.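 96-well plates, one dose, 48 hours. Percent growth reported; active if below 10.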 The source made the active and inactive calls.

The test system of the assay is HL-60(TB) leukemia. Briefly: NCI-60 one-dose screen, 48 h (100 = growth as untreated, 0 = no growth, -100 = all killed). To be noted: 10 µM unless noted.
For the compound `N=c1c2c(=O)n3c(nc2nc2sc4ccc(Cl)cc4n12)-c1ccccc1Sc1ccccc1-3`, the growth is 4.46% (active).

Regarding `Cc1cccc(NC(=O)CCc2ccc(N3C(N)=NC(N)=NC3(C)C)cc2)c1`, the growth is 20.1% (inactive).

In the case of `Cc1nc2ccccc2c(N)c1-c1cc(C)c2c(C)nc3ccccc3c2n1`, the growth is -66.5% (active).

As for `C[C@@H]1C[C@@H]([C@@H](CC2CC(=O)NC(=O)C2)OC(=O)CC(=O)c2ccccc2)C(=O)[C@@H](C)C1`, the growth is 13% (inactive).

Turning to `CCCCCCCCCCOC(C)=O`, the growth is 107% (inactive).

For `COc1ccncc1S(=O)(=O)NC(=O)Nc1ccc(Cl)c(Cl)c1`, the growth is 84.8% (inactive).

Turning to `COC(=O)C1(C)COP(=O)(Nc2ccc(OC)cc2)OC1` (stereo not given), the growth was 94.7% (inactive).

`OC(c1cc(-c2ccc(Cl)cc2)nc2c(Cl)cccc12)C1CCCCN1` (stereo not given): the growth is -67% (active).

With `CC(=O)Nc1nc(C)c(C(=O)N/N=C/N2CCOCC2)s1`, the growth is 188% (inactive).

As to `Cc1ccc(C2CCCCC2)cc1Br`, the growth was 97% (inactive).

`Cc1ccc(-c2c(-c3ccccc3)c(=O)oc3ccc(C)cc23)cc1`: the growth was 87% (inactive).

Take `COC(=O)C1(NC(=O)CNC(=O)OCc2ccccc2)CCCC1`: the growth was 90.4% (inactive).

As for `CCCCCCCCCCCCCC/C=C\C(CC(=O)O)C(=O)O` (stereo not given), the growth was 72.4% (inactive).

Regarding `CCCCCCc1nc2c(c(C)nn2-c2ccccc2)c2c1CCCCC2`, the growth was 108% (inactive).

Consider `C=C1CCC2C(C)(CO)C(O)CCC2(C)C1C/C=C1/C(=O)OCC1Oc1ccccc1C` (stereo not given), for which the growth is 57.4% (inactive).

As for `NC(=S)Nc1ccc2c(c1)Cc1ccccc1-2`, the growth was 77.4% (inactive).

In the case of `CCc1ccc(C(c2ccc(CC)cc2)C(Cl)(Cl)CCl)cc1`, the growth is 77.2% (inactive).

For `COc1ccc(C(=O)N2c3ccccc3Sc3ccccc32)c(C(F)(F)F)c1`, the growth is 2.01% (active).

Regarding `Clc1cc(Cl)c(OCCCCCCN2CCNCC2)c(Cl)c1`, the growth was -34.3% (active).

With `CCC(=C(c1ccc(OCCN(CC)CC)cc1)c1ccc(OCCN(CC)CC)cc1)c1ccc(Cl)cc1`, the growth is -51.6% (active).

With `CCN1C(=O)N(CC)C2C1NC(=S)N2/N=C/C=C/c1ccccc1` (stereo not given), the growth was -39.2% (active).

On to `Cc1cc(=O)n(C(=S)Nc2ccc(Cl)cc2)c2cc(O)ccc12`, for which the growth is 111% (inactive).

In the case of `CCN(CC)c1ccc(/C=C2\SC(=O)C(Nc3nnc(-c4cccnc4SCc4ccccc4)o3)C2=O)cc1` (stereo not given), the growth is 19.4% (inactive).

With `COc1ccc2nc(C)cc(Nc3ccccc3O)c2c1`, the growth was 5.11% (active).

`COc1cccc(C2=NN3C(C2)c2ccccc2OC3c2ccc(/C=C3\SC(=O)NC3=O)cc2)c1` (stereo not given): the growth is 100% (inactive).

In the case of `O=c1[nH]c(=S)[nH]c2nc[nH]c12`, the growth is 87% (inactive).

Turning to `CC(=O)C1Cc2ccccc2C1=O` (stereo not given), the growth was 97.4% (inactive).

Turning to `COC(=O)[C@@H]1CCCN1C(=O)[C@@H]1CCCN1C(=O)[C@@H](Cc1c[nH]c2ccccc12)NC(=S)Nc1cc(C(F)(F)F)cc(C(F)(F)F)c1`, the growth is 11.1% (inactive).

For `CCCCCC(=O)Oc1ccc(/C(=C(\C)c2ccccc2)c2ccc(OCCN(CC)CC)cc2)cc1`, the growth was 33.9% (inactive).

In the case of `COc1ccc(-c2cc(Nc3ccnc(N4CCOCC4)n3)on2)cc1`, the growth was -29.9% (active).

Regarding `CCCCC(=O)Nc1ncc(Cc2ccccc2Cl)s1`, the growth is -7.94% (active).

As for `CN(Cc1cnc2nc(N)nc(N)c2n1)c1ccc(C(=O)NC(CCC(=O)O)C(=O)O)cc1` (stereo not given), the growth was 29.5% (inactive).

As for `CCOC(=O)c1c2ncccc2n2c(=O)n(-c3ccc(Cl)cc3)nnc12`, the growth is 80.5% (inactive).

Take `O=[N+]([O-])c1c(O)c(Cl)cc(Cl)c1Cl`: the growth is 92.1% (inactive).

Turning to `COc1ccc(-c2oc(=O)ccc2-c2cc(OC)c(OC)c(OC)c2)cc1O`, the growth was -58.9% (active).

For the compound `CC(C)(C)c1[nH]nc2c1C(c1cc3ccccc3[nH]c1=O)Nc1cc(C(=O)Nc3ccc(Cl)cc3)ccc1N2` (stereo not given), the growth is 55.9% (inactive).

On to `CC(=[N-])N1CCC[C@@H](Nc2c3ccccc3nc3ccccc23)C1.[Cl][Pt].[NH-]CCC[NH-]`, for which the growth was 17% (inactive).

On to `CC1O[C@@H]2C[C@@](O)([C@H]1O)n1c3ccccc3c3c4c(c5c6ccccc6n2c5c31)C(=O)NC4=O` (stereo not given in full), for which the growth was 66.6% (inactive).

As for `COc1cc(/C=C2\CCC/C(=C\c3ccc(OCC4CO4)c(OC)c3)C2=O)ccc1OCC1CO1` (stereo not given), the growth was -3.96% (active).

As to `COc1ccc(C2CC(c3ccc(OC)c(OC)c3)=NN2C(=O)c2cc(OC)c(OC)c(OC)c2)c(OC)c1` (stereo not given), the growth is 84% (inactive).
